Over roughly 35,000 sequences, “fluorescence intensity (a.u.)” has its median near 10,000; the highest 2% begin near 52,000. This excerpt belongs to a sample that is enriched for the highest values.

The assay concerns the target T1, OsWOX13 (Oryza sativa, UniProt Q5QMM3 1-267).
T1 sequence: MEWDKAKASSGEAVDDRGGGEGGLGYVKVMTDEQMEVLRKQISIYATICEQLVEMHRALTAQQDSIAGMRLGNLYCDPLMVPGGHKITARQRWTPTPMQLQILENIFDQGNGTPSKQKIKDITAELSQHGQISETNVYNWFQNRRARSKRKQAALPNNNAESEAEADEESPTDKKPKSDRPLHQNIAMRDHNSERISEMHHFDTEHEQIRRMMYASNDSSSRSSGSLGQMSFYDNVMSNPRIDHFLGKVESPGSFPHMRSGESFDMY
Description: protein-binding microarray (RPBM); PBS, 2% BSA, 51.3 ng/ul salmon testes DNA, 50 uM zinc acetate, 200 nM TF, 25 C, 1 h; high values mean tight binding. The conditions noted are these: protein: recombinant; tags: N-terminal polyhistidine and DsRed monomer fusion (pET32a); label: CyDye5-dUTP incorporated in the synthesized complementary strand; 3' TTTTT single-stranded linker to array surface; dsDNA, one strand shown. The gist of the method:
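An Axon 4000B scanner gave the binding signal as per-feature fluorescence intensity in arbitrary units. This followed washing of a custom Agilent array that had been incubated for 1 h at 25 °C with 200 nM protein in PBS, 2% BSA, salmon testes DNA and 50 µM zinc acetate. The proteins were transcription factors fused at the N-terminus to polyhistidine and DsRed, expressed in E. coli BL21-CodonPlus and purified on Ni–NTA.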
Turning to “ATCATAACTCCATCAGATAATTTGTGCAGAACGGCAGAACCGGAGTCACCTAGTGCAG”, the binding signal was 5500 fluorescence intensity (a.u.).
In the case of “TCTTTACTTAATTAATTTGATGCATGTATGCCAGGATTTGCGGAGTCACCTAGTGCAG”, the binding signal was 35800 fluorescence intensity (a.u.).
With “ACGAATCTAATGAGCCTAATTAATCCATGATTAGCCTATGCGGAGTCACCTAGTGCAG” the figure was 21200 fluorescence intensity (a.u.); with “GTTTTAATTGTTTTACTGATTTGCAAATGAGTCTGGGATGCGGAGTCACCTAGTGCAG”, 63500 fluorescence intensity (a.u.); with “TTGAGATGATTTACTATTAATTTAGTCTATTGTTGAGATGCGGAGTCACCTAGTGCAG”, 35700 fluorescence intensity (a.u.).
With “AGTTCAATTGCTTTGATGAGTGAGCAGAGAGATGATGCAGCGGAGTCACCTAGTGCAG” the figure was 3420 fluorescence intensity (a.u.).
Regarding “GTGTTGAATGCACTGATTTGTTCAGTGTCTGAGATTGATGCGGAGTCACCTAGTGCAG”, the binding signal was 13100 fluorescence intensity (a.u.).
As to “TTAATTATTTGAGCAAATTTAATGGGATGAGGGAATGATGCGGAGTCACCTAGTGCAG”, the binding signal is 24800 fluorescence intensity (a.u.).
For the sequence “ATTAATTGATGCTTTGCTTGATTACTTGAGTCAGATCCAGCGGAGTCACCTAGTGCAG”, the binding signal is 63200 fluorescence intensity (a.u.).
As to “CCAGCTTAATTGAGCCTGATTAGCCGAATCCATAATTGTGCGGAGTCACCTAGTGCAG”, the binding signal is 63800 fluorescence intensity (a.u.).
With “CATGGATAATTTGTTTTGGAGTGACACACTGACACTGATGCGGAGTCACCTAGTGCAG” the figure was 9780 fluorescence intensity (a.u.); with “ATGTTGATTGGAGTCTGATAACTTGTCACTGGATGACATGCGGAGTCACCTAGTGCAG”, 61700 fluorescence intensity (a.u.).
With “GAATCTATTGAGCCTAATTAATCCATGATTAGCCTATGTGCGGAGTCACCTAGTGCAG” the figure was 7730 fluorescence intensity (a.u.).
With “TTGCACTGATTTTGTAACTTAAGGGATACGTCGTATCCGGCGGAGTCACCTAGTGCAG” the figure was 6500 fluorescence intensity (a.u.).
With “ATTTAATTTAATTTAATTGTTCCTCCTCTTCTTCTTCTCTCGGAGTCACCTAGTGCAG”, the binding signal was 41000 fluorescence intensity (a.u.).
The same measure for “CATATGACCAGTTTAACTGCCATCATGCAGACACACAGGACGGAGTCACCTAGTGCAG”: 3410 fluorescence intensity (a.u.).
The same measure for “ACGGTGTGATTAATTACGTCGCGATCATGTTGTGCTAATCCGGAGTCACCTAGTGCAG”: 32500 fluorescence intensity (a.u.).
The same measure for “CTAATTAGGTCCAGGACATTAAATGGGTTGATTACGTCACCGGAGTCACCTAGTGCAG”: 8450 fluorescence intensity (a.u.); for “CTGAAATGATTTTCATTTGATTCAAATGGGCCTAAGAATTCGGAGTCACCTAGTGCAG”: 17200 fluorescence intensity (a.u.).
On to “TAGTTAATTGTGCCAAACAAAATTCAAAATTAAGACATCTCGGAGTCACCTAGTGCAG”, for which the binding signal was 33000 fluorescence intensity (a.u.).
With “GCTGACAGGGACAATCGGATGGAGCAGAATGTCTGAACGTCGGAGTCACCTAGTGCAG” the figure was 11000 fluorescence intensity (a.u.); with “ATTAAGATTGATTAATTGTTGCTTGGTTAATAGCCACTTACGGAGTCACCTAGTGCAG”, 47500 fluorescence intensity (a.u.); with “GCTTACAATTAATGATTACCTTTTCATAAAGATTATTATTCGGAGTCACCTAGTGCAG”, 12400 fluorescence intensity (a.u.).
With “CAGGTGTGATTGAAGTGATGTACTCAACTTACACCCGGGCCGGAGTCACCTAGTGCAG” the figure was 54400 fluorescence intensity (a.u.); with “AAACTAACCAGGATCTGGTAATTGGAACGATCCCCATTCCCGGAGTCACCTAGTGCAG”, 4390 fluorescence intensity (a.u.); with “TTTTGATTGACAGCGGAAATTACTCGATATTGTTCTTCAACGGAGTCACCTAGTGCAG”, 64300 fluorescence intensity (a.u.).
As to “TTTGATTCTTTTAAATTAAATAATTTTAAAGTCATTGATACGGAGTCACCTAGTGCAG”, the binding signal was 21100 fluorescence intensity (a.u.).
The same measure for “TAAGTAATTGATTGGTAGCCAGCTTCTAACTTCTAGCTTACGGAGTCACCTAGTGCAG”: 63600 fluorescence intensity (a.u.); for “ACAATGATTGGGTCTTAAGATTTTCTTTAATTATTCGACGCGGAGTCACCTAGTGCAG”: 58300 fluorescence intensity (a.u.).
Regarding “TTAATTAGGTTTAATAGATTCATCTCGCAGTTTACAGGCACGGAGTCACCTAGTGCAG”, the binding signal was 18500 fluorescence intensity (a.u.).
With “TCCATTAACATTTGCCATTATCGTACTGACTTTCGTACGACGGAGTCACCTAGTGCAG” the figure was 3710 fluorescence intensity (a.u.); with “AGCTAATTAAGCTAGTGAGAGCTAGTGGAGGTACATGGCTCGGAGTCACCTAGTGCAG”, 11600 fluorescence intensity (a.u.).
With “AATAATTTTCTTTTGTCACACTGTTTCTTCTCTAATCTATCGGAGTCACCTAGTGCAG” the figure was 5890 fluorescence intensity (a.u.); with “CCAAGATGAATTGGAACTTTGCACACCAACCAAATAGGGGCGGAGTCACCTAGTGCAG”, 3580 fluorescence intensity (a.u.).
The same measure for “CATTTGCTAATGATGGATTAATTAGGCTTAATAAATTTGTCGGAGTCACCTAGTGCAG”: 19900 fluorescence intensity (a.u.); for “GTTGAGATTAATTGTTCTATACTACTTTCTCTATCTAAAACGGAGTCACCTAGTGCAG”: 7990 fluorescence intensity (a.u.).
As to “GAAGTTTAATTATCATAAGATTGTGATGGTTATGTATGGTCGGAGTCACCTAGTGCAG”, the binding signal is 31700 fluorescence intensity (a.u.).
As for “AAATTCCGAATTTGATTCTTAATTAAGGCGAGCTATTCACCGGAGTCACCTAGTGCAG”, the binding signal is 3490 fluorescence intensity (a.u.).
The same measure for “ATTTGATTTTCTGTCTTTTCTTCAACTCGATTTTGTTAAACGGAGTCACCTAGTGCAG”: 8770 fluorescence intensity (a.u.).
Take “CCGCACTCTATTATTGTATTGATTAGCTTGTGTCATTCGCCGGAGTCACCTAGTGCAG”: the binding signal is 20500 fluorescence intensity (a.u.).
With “CACCATTATTGCCAATTATCCTTGCTTGCGTGGTAGAGTACGGAGTCACCTAGTGCAG” the figure was 26200 fluorescence intensity (a.u.); with “CCGACGGCTCAGATTGACTGCAGTAGTGGGTATCTCTTCTCGGAGTCACCTAGTGCAG”, 13700 fluorescence intensity (a.u.).
